Laboratory results taken from the supplement of paper PMC7156485.
Where “and” joins values, the source holds several entries; their conditions need not be identical. Equal values may be shown once.

Tested on: TDF
Experiment: cell number relative to DMSO (% of DMSO); higher = more cells (less growth inhibition / toxicity)
Conditions: concentration: 10 µM; 24 h
Method in brief: (§1)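 HCC1569 and TDF cells (800 per well, 384-well plates, RPMI with 10% FBS) were treated with compounds at 10 µM for 24 h at 37 °C, in triplicate. Cells were fixed in 3.7% formaldehyde and stained with a rabbit anti-H1.0 antibody, an AlexaFluor 647 secondary and DAPI; six fields per well were imaged at ×10. H1.0 nuclear intensity or cell number is expressed as percent of the plate DMSO control, taking the median of replicates. HCC1569 values were smoothed for positional effects.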
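Throughout, for H1.0 immunofluorescence intensity relative to DMSO: TDF is a line of transformed human dermal fibroblasts of mesenchymal origin.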
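Throughout, for cell number relative to DMSO: TDF denotes transformed human dermal fibroblasts of mesenchymal origin.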

Row | SMILES | cell number
1 | CS(=O)(=O)CCNCc1ccc(-c2ccc3ncnc(Nc4ccc(OCc5cccc(F)c5)c(Cl)c4)c3c2)o1.Cc1ccc(S(=O)(=O)O)cc1.Cc1ccc(S(=O)(=O)O)cc1 [Lapatinib ditosylate] | 94.3
2 | CCCOc1cc2c(cc1\C(C)=C/C=C/C(C)=C/C(=O)O)C(C)(C)CCC2(C)C | 107
3 | CCOC(=O)C1=C(C)NC(=S)NC1c1cccc(O)c1 (configuration not stated) [Monastrol] | 112
4 | Cl.NC1C=CC=C(C(=O)O)C1 (configuration not stated) [Gabaculine hydrochloride] | 108
5 | O=c1[nH]c(=O)n(C2CC(O)C(CO)O2)cc1I (configuration not stated) [Idoxuridine] | 100
6 | O=C(O)COC(=O)Cc1ccccc1Nc1c(Cl)cccc1Cl [Aceclofenac] | 101
7 | C=C1C(=O)C23C(O)C1CCC2C12COC3(O)C(O)C1C(C)(C)CCC2O (configuration not stated) [Rubescensin A] | 99
8 | CC(C)C[C@@H](C(=O)O)c1cc(-c2ccc(C(F)(F)F)cc2)cc(-c2ccc(C(F)(F)F)cc2)c1 | 92.4
9 | Cl.N=C(N=C(N)N)N1CCOCC1 [Moroxydine.HCl] | 120
10 | NC(=O)C1=CN(C2OC(COP(=O)([O-])OP(=O)([O-])OCC3OC(n4cnc5c(N)ncnc54)C(OP(=O)([O-])[O-])C3O)C(O)C2O)C=CC1.[Na+].[Na+].[Na+].[Na+] (configuration not stated) [NADPH tetrasodium] | 102
11 | Br.CN1C2CCC1CC(OC(=O)C(O)c1ccccc1)C2 (configuration not stated) | 97.5
12 | COc1cc2nccc(Oc3ccc(NC(=O)Nc4ccc(F)cc4F)c(F)c3)c2cc1OC | 59.9

Tested on: TDF
Experiment: H1.0 immunofluorescence intensity relative to DMSO (% of DMSO); higher = stronger H1.0 induction, active = 120 or more
Conditions: concentration: 10 µM; 24 h
Method in brief: as §1

Row | SMILES | H1.0 immunofluorescence intensity
13 | Cc1cccc(Nc2ccccc2C(=O)O)c1C [Mefenamic acid] | 104 (inactive)
14 | OCC1=CC(O)C2C=COC(OC3OC(CO)C(O)C(O)C3O)C12 (configuration not stated) [Aucubin] | 99.8 (inactive)
15 | CCCCCCCCCCCCCC(=O)NC(C)C(O)c1ccccc1 [D-erythro MAPP] | 100 (inactive)
16 | CCCCCCCCCCCCCCCCOCC(COP(=O)([O-])OCC[N+](C)(C)C)OC(=O)NC (configuration not stated) | 95.7 (inactive)
17 | OCC1OC(n2cnc3c(NC4CCCCC4)ncnc32)C(O)C1O (configuration not stated) [N6-Cyclohexyladenosine] | 97.9 (inactive)
18 | CC(=O)Oc1ccccc1C(=O)Nc1ncc([N+](=O)[O-])s1 [2-{[(5-nitro-1,3-thiazol-2-yl)amino]carbonyl}phenyl acetate] | 98.5 (inactive)
19 | CN(C)CCC=C1c2ccccc2C=Cc2ccccc21.Cl [Cyclobenzaprine hydrochloride] | 109 (inactive)
20 | COc1cc2c(cc1OC)-c1cc(=Nc3c(C)cc(C)cc3C)n(C)c(=O)n1CC2.Cl [Trequinsin.HCl] | 92.8 (inactive)
21 | Cl.NCCS [Cysteamine hydrochloride] | 91.2 (inactive)
22 | CCCCCCCCCCCCCCCC(O)C(N)CO (configuration not stated) [Dihydrosphingosine] | 98.8 (inactive)
23 | C[C@@H](c1nc(-c2ccc(C#N)cc2)cs1)[C@](O)(Cn1cncn1)c1ccc(F)cc1F | 111 (inactive)
24 | Cc1c(C)c2c(c(C)c1OC(=O)CCC(=O)O)CCC(C)(CCCC(C)CCCC(C)CCCC(C)C)O2 (configuration not stated) [Tocopherol succinate] | 94.4 (inactive)
25 | COC(=O)CNC(=O)C(=O)OC [methyl 2-(2-methoxy-2-oxoethylamino)-2-oxoacetate] | 99.2 (inactive)
26 | CS(=O)(=O)CCNCc1nc(-c2ccc3ncnc(Nc4ccc(OCc5cccc(F)c5)c(Cl)c4)c3c2)cs1.Cl.Cl | 99.4 (inactive)
27 | CCCc1c(OCCCCc2nn[nH]n2)ccc(C(C)=O)c1O | 97.5 (inactive) and 94.5 (inactive)
28 | CC1CNc2c(cccc2S(=O)(=O)NC(CCCN=C(N)N)C(=O)N2CCC(C)CC2C(=O)O)C1 (configuration not stated) [Argatroban] | 94.1 (inactive)
29 | C[n+]1cccc(C(=O)O)c1.[Cl-] | 101 (inactive)
30 | CCC1=CC2CN(C1)Cc1c([nH]c3ccccc13)C(C(=O)OC)(c1cc3c(cc1OC)N(C)C1C(O)(C(=O)OC)C(OC(C)=O)C4(CC)C=CCN5CCC31C54)C2 (configuration not stated) [Vinorelbine] | 167 (active)
31 | Cn1ccnc1 [1-Methylimidazole] | 97.4 (inactive)
32 | C=CC(C)(O)CCC1C(C)(O)CCC2C(C)(C)CCCC21C (configuration not stated) [Sclareol] | 105 (inactive)

Row | SMILES | H1.0 immunofluorescence intensity
33 | CCOP(=O)(OCC)C(=Cc1cc(C(C)(C)C)c(O)c(C(C)(C)C)c1)P(=O)(OCC)OCC | 93.9 (inactive)
34 | OCC1OC(n2cnc3c(NC4CCCC4)nc(Cl)nc32)C(O)C1O (configuration not stated) [2-Chloro-N6-cyclopentyladenosine] | 89.3 (inactive)
35 | Nc1ccn(C2CCC(CO)O2)c(=O)n1 (configuration not stated) [2',3'-dideoxycytidine] | 89.2 (inactive)
36 | CC(C)C(CO)Nc1nc(Nc2ccc(C(=O)O)c(Cl)c2)c2ncn(C(C)C)c2n1 (configuration not stated) | 96.7 (inactive)
37 | COc1ccc(CC2c3cc(OC)c(OC)cc3CC[N+]2(C)C)cc1OC.[I-] (configuration not stated) [Laudanosine methiodide] | 91.3 (inactive)
38 | CC(=O)O.CSC(N)=NCCCC(N)C(=O)O [S-Methyl-L-thiocitrulline acetate] | 92 (inactive)
39 | COc1cc(Nc2c(C#N)cnc3cc(OCCCN4CCN(C)CC4)c(OC)cc23)c(Cl)cc1Cl [Bosutinib] | 135 (active)
40 | Cl.Cl.NCCNc1ncc(C(N)=O)c(Nc2cccc(C(F)(F)F)c2)n1.O.O [Syk Inhibitor II] | 88.2 (inactive)
41 | CS(=O)(=O)CCNCc1ccc(-c2ccc3ncnc(Nc4ccc(OCc5cccc(F)c5)c(Cl)c4)c3c2)o1.Cc1ccc(S(=O)(=O)O)cc1.Cc1ccc(S(=O)(=O)O)cc1 [Lapatinib ditosylate] | 93.5 (inactive)
42 | CCCOc1cc2c(cc1\C(C)=C/C=C/C(C)=C/C(=O)O)C(C)(C)CCC2(C)C | 90.3 (inactive)
43 | CCOC(=O)C1=C(C)NC(=S)NC1c1cccc(O)c1 (configuration not stated) [Monastrol] | 100 (inactive)
44 | Cl.NC1C=CC=C(C(=O)O)C1 (configuration not stated) [Gabaculine hydrochloride] | 102 (inactive)
45 | O=c1[nH]c(=O)n(C2CC(O)C(CO)O2)cc1I (configuration not stated) [Idoxuridine] | 92.2 (inactive)
46 | O=C(O)COC(=O)Cc1ccccc1Nc1c(Cl)cccc1Cl [Aceclofenac] | 95.3 (inactive)
47 | C=C1C(=O)C23C(O)C1CCC2C12COC3(O)C(O)C1C(C)(C)CCC2O (configuration not stated) [Rubescensin A] | 96.2 (inactive)
48 | CC(C)C[C@@H](C(=O)O)c1cc(-c2ccc(C(F)(F)F)cc2)cc(-c2ccc(C(F)(F)F)cc2)c1 | 93.7 (inactive)
49 | Cl.N=C(N=C(N)N)N1CCOCC1 [Moroxydine.HCl] | 98.7 (inactive)
50 | NC(=O)C1=CN(C2OC(COP(=O)([O-])OP(=O)([O-])OCC3OC(n4cnc5c(N)ncnc54)C(OP(=O)([O-])[O-])C3O)C(O)C2O)C=CC1.[Na+].[Na+].[Na+].[Na+] (configuration not stated) [NADPH tetrasodium] | 96.9 (inactive)
51 | Br.CN1C2CCC1CC(OC(=O)C(O)c1ccccc1)C2 (configuration not stated) | 97.2 (inactive)
52 | COc1cc2nccc(Oc3ccc(NC(=O)Nc4ccc(F)cc4F)c(F)c3)c2cc1OC | 103 (inactive)
